According to the supplement of paper PMC11732987, “Enantioselective OTUD7B fragment discovery through chemoproteomics screening and high-throughput optimisation” (Communications Chemistry, 2025):

Experiments:
Experiment in all cases: log2 ratio of Biotin-Ahx-Ub-VS probe labelling (fragment/DMSO); higher = less target engagement (more negative = stronger competition), active = hit call of the paper (q ≤ 0.05, log2 ratio ≤ -1)
Details in all cases: compound concentration: 200 uM; treatment time: 3 h
USP34 = USP34 (UniProt Q70CQ2)
USP34, sequence (Q70CQ2 whole entry, the tested form may be a part): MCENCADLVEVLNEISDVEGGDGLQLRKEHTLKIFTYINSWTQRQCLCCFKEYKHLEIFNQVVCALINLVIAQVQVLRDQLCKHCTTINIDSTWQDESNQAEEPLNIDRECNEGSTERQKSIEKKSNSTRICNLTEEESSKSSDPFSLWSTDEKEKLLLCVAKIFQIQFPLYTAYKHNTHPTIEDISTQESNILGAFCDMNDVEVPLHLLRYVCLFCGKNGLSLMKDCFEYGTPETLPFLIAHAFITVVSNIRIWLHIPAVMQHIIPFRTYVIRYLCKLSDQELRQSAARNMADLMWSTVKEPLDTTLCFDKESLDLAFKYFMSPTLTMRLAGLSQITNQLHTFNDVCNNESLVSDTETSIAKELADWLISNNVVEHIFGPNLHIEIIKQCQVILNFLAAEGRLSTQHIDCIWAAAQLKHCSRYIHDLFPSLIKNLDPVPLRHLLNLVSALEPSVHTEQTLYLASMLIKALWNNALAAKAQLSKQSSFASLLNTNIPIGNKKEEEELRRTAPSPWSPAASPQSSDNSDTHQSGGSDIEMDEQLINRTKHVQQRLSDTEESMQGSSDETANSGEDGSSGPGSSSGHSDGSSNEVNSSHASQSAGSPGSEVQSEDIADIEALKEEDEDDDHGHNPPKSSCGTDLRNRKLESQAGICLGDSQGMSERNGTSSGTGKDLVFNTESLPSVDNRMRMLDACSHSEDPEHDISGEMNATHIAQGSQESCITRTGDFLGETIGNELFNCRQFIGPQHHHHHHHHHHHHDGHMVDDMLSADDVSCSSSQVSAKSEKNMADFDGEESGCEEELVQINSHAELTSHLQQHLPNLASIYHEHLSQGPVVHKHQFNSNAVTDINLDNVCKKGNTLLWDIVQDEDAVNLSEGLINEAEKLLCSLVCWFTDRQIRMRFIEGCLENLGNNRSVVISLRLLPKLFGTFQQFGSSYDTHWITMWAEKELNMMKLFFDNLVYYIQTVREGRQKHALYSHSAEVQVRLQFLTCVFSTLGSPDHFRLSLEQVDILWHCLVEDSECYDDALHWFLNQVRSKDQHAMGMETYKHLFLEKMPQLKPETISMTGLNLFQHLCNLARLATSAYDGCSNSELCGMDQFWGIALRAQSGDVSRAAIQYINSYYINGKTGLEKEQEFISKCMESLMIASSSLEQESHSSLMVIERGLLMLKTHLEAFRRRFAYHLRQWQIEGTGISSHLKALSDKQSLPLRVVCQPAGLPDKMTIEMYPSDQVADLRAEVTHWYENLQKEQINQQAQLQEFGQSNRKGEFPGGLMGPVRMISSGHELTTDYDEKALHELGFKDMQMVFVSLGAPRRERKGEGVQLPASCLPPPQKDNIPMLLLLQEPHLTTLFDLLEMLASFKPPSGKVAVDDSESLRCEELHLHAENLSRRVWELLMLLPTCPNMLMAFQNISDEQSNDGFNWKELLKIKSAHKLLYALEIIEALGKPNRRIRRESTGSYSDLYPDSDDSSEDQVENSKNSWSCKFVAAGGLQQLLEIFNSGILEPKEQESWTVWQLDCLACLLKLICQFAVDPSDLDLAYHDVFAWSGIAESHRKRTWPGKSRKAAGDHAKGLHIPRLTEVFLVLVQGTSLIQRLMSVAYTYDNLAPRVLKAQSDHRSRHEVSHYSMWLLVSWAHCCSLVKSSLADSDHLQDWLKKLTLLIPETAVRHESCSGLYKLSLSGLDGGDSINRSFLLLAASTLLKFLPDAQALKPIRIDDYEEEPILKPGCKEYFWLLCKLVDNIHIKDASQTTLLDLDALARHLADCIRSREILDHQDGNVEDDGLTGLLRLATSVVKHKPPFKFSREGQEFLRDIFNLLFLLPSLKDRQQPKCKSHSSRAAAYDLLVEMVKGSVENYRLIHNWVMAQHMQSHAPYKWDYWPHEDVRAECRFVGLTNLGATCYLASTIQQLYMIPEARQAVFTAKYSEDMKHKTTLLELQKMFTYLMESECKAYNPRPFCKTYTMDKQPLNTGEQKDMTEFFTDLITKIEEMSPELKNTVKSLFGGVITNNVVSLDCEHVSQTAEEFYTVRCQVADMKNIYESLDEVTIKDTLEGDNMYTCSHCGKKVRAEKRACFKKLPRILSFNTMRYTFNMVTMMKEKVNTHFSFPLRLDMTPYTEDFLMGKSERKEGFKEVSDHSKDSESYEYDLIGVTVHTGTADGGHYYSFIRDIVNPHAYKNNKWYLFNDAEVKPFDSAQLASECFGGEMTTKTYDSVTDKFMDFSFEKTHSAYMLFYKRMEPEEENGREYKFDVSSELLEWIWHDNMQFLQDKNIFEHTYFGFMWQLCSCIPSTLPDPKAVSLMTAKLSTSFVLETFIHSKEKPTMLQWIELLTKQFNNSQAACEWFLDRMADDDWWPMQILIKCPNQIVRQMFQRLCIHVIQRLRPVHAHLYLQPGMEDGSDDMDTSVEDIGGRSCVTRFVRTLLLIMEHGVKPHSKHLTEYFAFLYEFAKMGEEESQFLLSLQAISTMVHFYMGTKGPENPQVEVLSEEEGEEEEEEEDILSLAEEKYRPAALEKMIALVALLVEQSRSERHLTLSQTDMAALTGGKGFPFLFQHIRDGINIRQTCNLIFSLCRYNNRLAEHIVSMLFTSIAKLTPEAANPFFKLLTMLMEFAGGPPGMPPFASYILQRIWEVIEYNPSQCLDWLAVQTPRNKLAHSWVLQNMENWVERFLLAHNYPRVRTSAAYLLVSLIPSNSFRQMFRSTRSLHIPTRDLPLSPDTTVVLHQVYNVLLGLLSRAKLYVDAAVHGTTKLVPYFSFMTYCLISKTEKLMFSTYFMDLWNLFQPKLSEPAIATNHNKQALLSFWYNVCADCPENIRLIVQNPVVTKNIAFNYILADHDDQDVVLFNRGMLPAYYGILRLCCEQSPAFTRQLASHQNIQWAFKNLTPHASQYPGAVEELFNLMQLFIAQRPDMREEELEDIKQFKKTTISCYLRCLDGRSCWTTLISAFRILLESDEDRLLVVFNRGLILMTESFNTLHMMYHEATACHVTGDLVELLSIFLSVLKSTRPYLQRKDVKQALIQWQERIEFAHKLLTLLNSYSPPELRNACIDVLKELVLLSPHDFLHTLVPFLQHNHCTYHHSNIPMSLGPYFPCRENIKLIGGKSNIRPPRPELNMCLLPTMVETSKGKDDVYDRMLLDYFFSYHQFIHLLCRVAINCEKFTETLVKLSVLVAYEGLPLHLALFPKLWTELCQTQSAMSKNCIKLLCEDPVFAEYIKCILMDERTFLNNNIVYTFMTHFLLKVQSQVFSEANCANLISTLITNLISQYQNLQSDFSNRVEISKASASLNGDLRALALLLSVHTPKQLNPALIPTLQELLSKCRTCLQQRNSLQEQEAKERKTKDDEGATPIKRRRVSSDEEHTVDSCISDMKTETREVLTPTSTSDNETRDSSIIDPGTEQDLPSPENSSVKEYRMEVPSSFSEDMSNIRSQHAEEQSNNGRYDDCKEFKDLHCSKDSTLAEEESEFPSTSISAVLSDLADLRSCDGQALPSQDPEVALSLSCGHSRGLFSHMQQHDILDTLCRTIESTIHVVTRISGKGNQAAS
Outline: (§1)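 Each value is an average log2 ratio of fragment to vehicle, tested by unpaired t-test. The underlying Spectronaut label-free quantities were global-median-normalised, and only proteins with ≥2 unique peptides were included. Triplicate HEK293T lysate samples (495 µg) were exposed to fragment at 200 µM or vehicle for 3 h, then to Biotin-Ahx-Ub-VS at 0.5 µM final for 1 h, before NeutrAvidin enrichment of labelled DUBs, LysC and trypsin digestion, and diaPASEF LC-MS/MS.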

USP36 = target: T1, USP36 (UniProt Q9P275)
T1 sequence (whole entry): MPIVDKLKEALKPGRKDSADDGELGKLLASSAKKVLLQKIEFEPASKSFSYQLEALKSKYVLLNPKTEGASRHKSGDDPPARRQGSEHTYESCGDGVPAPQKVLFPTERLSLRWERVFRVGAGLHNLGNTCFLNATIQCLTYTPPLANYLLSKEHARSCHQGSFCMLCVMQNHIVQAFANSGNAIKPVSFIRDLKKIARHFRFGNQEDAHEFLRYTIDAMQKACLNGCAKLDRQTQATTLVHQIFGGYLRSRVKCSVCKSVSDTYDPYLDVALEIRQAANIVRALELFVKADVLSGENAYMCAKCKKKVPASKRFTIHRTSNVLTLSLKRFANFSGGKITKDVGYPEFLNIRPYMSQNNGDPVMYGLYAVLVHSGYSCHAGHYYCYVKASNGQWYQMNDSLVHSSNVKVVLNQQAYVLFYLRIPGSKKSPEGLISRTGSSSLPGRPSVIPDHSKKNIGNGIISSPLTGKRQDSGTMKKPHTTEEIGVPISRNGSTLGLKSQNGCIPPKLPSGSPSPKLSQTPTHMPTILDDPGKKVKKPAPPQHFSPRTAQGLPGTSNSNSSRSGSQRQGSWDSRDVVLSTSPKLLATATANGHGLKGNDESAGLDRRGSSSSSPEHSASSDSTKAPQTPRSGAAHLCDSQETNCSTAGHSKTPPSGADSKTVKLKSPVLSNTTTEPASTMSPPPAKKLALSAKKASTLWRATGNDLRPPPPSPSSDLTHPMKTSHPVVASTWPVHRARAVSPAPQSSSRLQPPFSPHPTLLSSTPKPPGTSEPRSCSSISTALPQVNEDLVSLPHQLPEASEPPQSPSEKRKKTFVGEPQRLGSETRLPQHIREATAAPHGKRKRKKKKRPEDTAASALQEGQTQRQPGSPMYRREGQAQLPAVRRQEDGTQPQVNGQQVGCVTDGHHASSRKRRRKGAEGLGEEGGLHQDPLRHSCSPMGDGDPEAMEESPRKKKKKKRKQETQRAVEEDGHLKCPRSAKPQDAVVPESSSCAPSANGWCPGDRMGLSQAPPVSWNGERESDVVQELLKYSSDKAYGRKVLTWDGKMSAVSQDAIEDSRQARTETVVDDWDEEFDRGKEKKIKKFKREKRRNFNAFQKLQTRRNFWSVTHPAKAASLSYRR
Outline: as §1

USP38 = target: T2, USP38 (UniProt Q8NB14)
T2 sequence (whole entry): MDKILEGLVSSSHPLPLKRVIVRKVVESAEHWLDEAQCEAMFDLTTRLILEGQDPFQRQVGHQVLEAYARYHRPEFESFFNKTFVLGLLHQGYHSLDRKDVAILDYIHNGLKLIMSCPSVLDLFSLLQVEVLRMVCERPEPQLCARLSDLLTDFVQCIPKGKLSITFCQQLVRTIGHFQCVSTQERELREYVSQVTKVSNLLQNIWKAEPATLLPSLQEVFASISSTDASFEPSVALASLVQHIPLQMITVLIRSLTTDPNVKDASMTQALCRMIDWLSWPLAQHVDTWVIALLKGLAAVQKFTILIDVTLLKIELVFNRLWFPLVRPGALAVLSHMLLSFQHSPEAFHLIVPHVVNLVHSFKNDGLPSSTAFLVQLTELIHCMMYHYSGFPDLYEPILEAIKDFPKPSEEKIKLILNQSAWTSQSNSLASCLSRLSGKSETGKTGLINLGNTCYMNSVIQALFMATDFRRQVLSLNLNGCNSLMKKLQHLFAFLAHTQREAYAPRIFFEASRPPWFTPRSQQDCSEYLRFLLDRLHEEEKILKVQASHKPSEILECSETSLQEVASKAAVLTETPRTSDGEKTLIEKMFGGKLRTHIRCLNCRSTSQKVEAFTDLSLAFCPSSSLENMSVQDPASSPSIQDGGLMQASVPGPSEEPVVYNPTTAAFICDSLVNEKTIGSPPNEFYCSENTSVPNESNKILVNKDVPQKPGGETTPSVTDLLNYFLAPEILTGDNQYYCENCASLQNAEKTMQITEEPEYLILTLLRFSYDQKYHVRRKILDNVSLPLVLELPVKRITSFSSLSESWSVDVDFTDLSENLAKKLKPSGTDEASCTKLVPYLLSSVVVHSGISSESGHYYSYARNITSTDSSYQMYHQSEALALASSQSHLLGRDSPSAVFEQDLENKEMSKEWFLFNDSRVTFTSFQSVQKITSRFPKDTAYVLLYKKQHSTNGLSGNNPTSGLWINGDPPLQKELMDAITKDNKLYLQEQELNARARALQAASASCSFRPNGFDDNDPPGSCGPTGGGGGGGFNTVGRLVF
Outline: as §1

USP39 = target: T3, USP39 (UniProt Q53GS9)
T3 sequence (whole entry): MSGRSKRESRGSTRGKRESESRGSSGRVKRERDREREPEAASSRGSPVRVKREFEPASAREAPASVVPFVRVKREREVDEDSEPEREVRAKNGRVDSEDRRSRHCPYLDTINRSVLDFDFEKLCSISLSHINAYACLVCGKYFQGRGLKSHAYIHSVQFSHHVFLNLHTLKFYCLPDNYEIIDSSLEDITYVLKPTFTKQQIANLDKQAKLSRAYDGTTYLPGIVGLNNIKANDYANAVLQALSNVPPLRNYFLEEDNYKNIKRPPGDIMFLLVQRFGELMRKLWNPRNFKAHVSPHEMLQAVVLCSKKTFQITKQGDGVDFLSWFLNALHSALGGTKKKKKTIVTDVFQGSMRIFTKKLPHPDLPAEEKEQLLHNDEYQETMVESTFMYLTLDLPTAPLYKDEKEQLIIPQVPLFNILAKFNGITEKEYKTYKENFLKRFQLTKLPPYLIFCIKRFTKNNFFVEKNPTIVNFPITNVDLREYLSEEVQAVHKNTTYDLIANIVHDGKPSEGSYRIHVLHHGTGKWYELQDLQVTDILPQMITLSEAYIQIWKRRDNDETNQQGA
Outline: as §1

USP4 = target: T4, USP4 (UniProt Q13107)
T4 sequence (whole entry): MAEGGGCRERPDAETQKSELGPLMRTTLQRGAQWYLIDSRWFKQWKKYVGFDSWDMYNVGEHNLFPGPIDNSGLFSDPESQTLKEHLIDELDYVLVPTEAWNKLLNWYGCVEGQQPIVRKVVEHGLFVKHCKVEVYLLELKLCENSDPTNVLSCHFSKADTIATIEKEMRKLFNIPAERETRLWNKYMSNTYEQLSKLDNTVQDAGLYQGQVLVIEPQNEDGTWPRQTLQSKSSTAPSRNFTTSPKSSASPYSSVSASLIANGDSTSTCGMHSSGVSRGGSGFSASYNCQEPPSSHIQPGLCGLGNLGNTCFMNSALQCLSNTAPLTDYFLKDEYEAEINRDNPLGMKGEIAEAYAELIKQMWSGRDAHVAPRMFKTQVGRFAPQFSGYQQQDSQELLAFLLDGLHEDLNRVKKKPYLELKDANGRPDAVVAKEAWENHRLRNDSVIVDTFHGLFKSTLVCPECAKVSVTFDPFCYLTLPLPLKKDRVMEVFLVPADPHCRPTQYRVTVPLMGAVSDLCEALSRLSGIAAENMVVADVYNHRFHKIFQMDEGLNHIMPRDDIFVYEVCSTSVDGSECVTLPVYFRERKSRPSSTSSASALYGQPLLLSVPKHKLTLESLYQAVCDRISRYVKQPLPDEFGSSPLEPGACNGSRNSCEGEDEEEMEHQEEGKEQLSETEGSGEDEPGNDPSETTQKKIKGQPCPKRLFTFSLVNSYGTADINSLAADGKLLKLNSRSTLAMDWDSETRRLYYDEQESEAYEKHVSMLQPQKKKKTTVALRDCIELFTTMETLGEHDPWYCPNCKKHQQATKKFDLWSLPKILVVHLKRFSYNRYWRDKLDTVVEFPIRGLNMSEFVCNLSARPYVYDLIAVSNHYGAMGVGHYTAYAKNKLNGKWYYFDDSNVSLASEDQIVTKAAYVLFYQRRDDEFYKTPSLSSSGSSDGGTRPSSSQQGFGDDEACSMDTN
Outline: as §1

Measured: log2 ratio of Biotin-Ahx-Ub-VS probe labelling

Cc1ccc(N(C(=O)CCl)C2C=CS(=O)(=O)C2)cc1 (stereo not given)
inactive: USP34 -0.0862 | USP36 -0.145 | USP38 0.105 | USP39 0.107 | USP4 0.0944
